The record followed here is PubChem BioAssay (EPA / NIEHS).

Usually AC50 stands for the midpoint of the concentration-response curve, whichever way the signal moves.

Records with an inconclusive call do not appear. Activity calls are given as the source filed them. How the source made its calls, unless noted: active means hit-call score of the fitted dose curve at least 0.9, where 1 is the maximum; inconclusive means response in the unintended direction; inactive means score below 0.9.

A short description of test [1]: ATG_TAL_CIS: Attagene CIS-FACTORIAL HepG2 Assay for human TAL Basal Promoter (AID 2282966; active means hit-call score of the fitted dose curve at least 0.9, where 1 is the maximum; inactive means score below 0.9;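 further: background control endpoint measuring basal TAL promoter reporter mRNA not a specific factor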). To be noted: HepG2 Attagene cis-factorial TAL promoter reporter; actives raise or lower the signal. In a few lines:
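Basal-promoter background-control endpoint from a multiplexed HepG2 reporter panel. Cells were exposed 24 h, then reporter mRNA was read by RT-PCR/CE fluorescence and fitted in both directions relative to DMSO.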

Test [2] is described as follows: ATG_TGFb_CIS: Attagene CIS-FACTORIAL HepG2 Assay for human Transforming Growth Factor (TGF) (AID 2282967; active means hit-call score of the fitted dose curve at least 0.9, where 1 is the maximum; inactive means score below 0.9). To be noted: HepG2 Attagene CIS TGFb reporter, mRNA transcription; actives raise or lower the signal. In a few lines: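 HepG2 cells transiently transfected with cis-promoter-driven multiplexed reporter units; 24 h compound exposure. Reporter mRNA measured by RT-PCR, 6-FAM labeling, HpaI digestion and capillary electrophoresis; bidirectional fit versus DMSO baseline.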

The nature of test [3]: ATG_VDRE_CIS: Attagene CIS-FACTORIAL HepG2 Assay for human Vitamin D Receptor Element (VDRE) (AID 2282968; active means hit-call score of the fitted dose curve at least 0.9, where 1 is the maximum; inactive means score below 0.9). To be noted: HepG2 VDRE cis-reporter transcription, actives raise or lower the signal. An outline of the steps: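 Compounds were applied for 24 h to HepG2 cells transfected with promoter-regulated reporter units. Total RNA was reverse-transcribed, and reporter amplicons were fluorescently labelled and sized by capillary electrophoresis.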

Test [4] concerns the target Estrogen receptor (Homo sapiens) (UniProt P03372). Description: ATG_ERa_TRANS: Attagene TRANS-FACTORIAL HepG2 Assay for human Estrogen Receptor alpha (ERa) (AID 2282970). To be noted: HepG2 Attagene TRANS ERa GAL4 reporter, mRNA. An outline of the steps: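 Gal4-fusion ERa transactivation, measured as reporter transcript level in transiently transfected HepG2 cells. Exposure 24 h; RT-PCR plus capillary electrophoresis with fluorescence detection.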

Test [5] has as its target Steroid hormone receptor ERR1 (Homo sapiens) (UniProt P11474). Description: ATG_ERRa_TRANS: Attagene TRANS-FACTORIAL HepG2 Assay for human Estrogen-Related Receptor alpha (ERRa) (AID 2282971). To be noted: HepG2 Attagene TRANS reporter, ERRa transactivation. In a few lines:
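HepG2 cells transiently transfected with GAL4-UAS reporter units and chimeric NR-Gal4 constructs; after 24 hour compound incubation, reporter mRNA quantified by RT-PCR, fluorescent labelling and capillary electrophoresis, gain of signal versus DMSO.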

Test [6] has as its target X-box-binding protein 1 (Homo sapiens) (UniProt P17861). Description: ATG_Xbp1_CIS: Attagene CIS-FACTORIAL HepG2 Assay for human X-box Binding Protein 1 (XBP1) (AID 2282972; active means hit-call score of the fitted dose curve at least 0.9, where 1 is the maximum; inactive means score below 0.9). To be noted: HepG2 XBP1 cis-element reporter, Attagene multiplex; actives raise or lower the signal. An outline of the steps: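 Human hepatoma HepG2, cis-element reporter system, 24 h treatment; mRNA quantified by RT-PCR/CE fluorescence; fit relative to DMSO.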

A short description of test [7]: ATG_M_19_TRANS: Attagene TRANS-FACTORIAL HepG2 Assay for M19 Transcription Factor (Internal Marker) (AID 2282974). To be noted: HepG2 Attagene TRANS-FACTORIAL M19 internal marker reporter. An outline of the steps: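 Reporter mRNA induction was measured in transfected HepG2 cells 24 h after dosing. Endpoint fitted upward relative to DMSO and serves as a background control within the multiplexed TRANS panel.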

Test [8] addresses Bile acid receptor (Homo sapiens) (UniProt Q96RI1). Description: ATG_FXR_TRANS: Attagene TRANS-FACTORIAL HepG2 Assay for Farnesoid X Receptor (FXR) (AID 2282979).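 Further: hits raise reporter mRNA above DMSO so AC50 marks FXR activation.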 To be noted: HepG2 Attagene TRANS FXR-GAL4 reporter transcription. An outline of the steps:
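HepG2 cells were transiently transfected with GAL4-UAS reporters driven by chimeric NR-Gal4 proteins and dosed for 24 h. Reporter mRNA was quantified by RT-PCR, fluorescent labelling, HpaI digestion and capillary electrophoresis, with gain of signal scored versus DMSO.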

Test [9] concerns the target Oxysterols receptor LXR-alpha (Homo sapiens) (UniProt Q13133). Description: ATG_LXRa_TRANS: Attagene TRANS-FACTORIAL HepG2 Assay for human Liver X Receptor alpha (LXRa) (AID 2282980). To be noted: HepG2 Attagene TRANS reporter, LXRa transactivation. An outline of the steps:
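HepG2 cells transiently transfected with GAL4-UAS reporter units for chimeric NR-Gal4 proteins, exposed to chemicals for 24 h. Reporter mRNA quantified by RT-PCR and capillary electrophoresis; gain of signal fitted relative to DMSO.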

Test [10] has as its target Oxysterols receptor LXR-beta (Homo sapiens) (UniProt P55055). Description: ATG_LXRb_TRANS: Attagene TRANS-FACTORIAL HepG2 Assay for human Liver X Receptor beta (LXRb) (AID 2282981). To be noted: HepG2 Attagene TRANS GAL4-LXRb reporter, mRNA. An outline of the steps: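 Multiplexed reporter assay, HepG2, 24 h dosing. Fluorescence of labelled RT-PCR products after capillary electrophoresis gives transcript level; positive fitting direction relative to DMSO.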

Test [11] can be described thus: ATG_M_32_TRANS: Attagene TRANS-FACTORIAL HepG2 Assay for M32 Transcription Factor (Internal Marker) (AID 2282984). To be noted: HepG2 Attagene TRANS M32 internal marker reporter. In a few lines:
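Internal-marker readout from a multiplexed transcription reporter panel. HepG2 cells were transfected with GAL4-UAS reporter units, treated 24 hours, and reporter transcript levels determined by fluorescence after RT-PCR and capillary separation.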

For test [12], the target named is Nuclear receptor subfamily 4 group A member 2 (Homo sapiens) (UniProt P43354). Put plainly: ATG_NURR1_TRANS: Attagene TRANS-FACTORIAL HepG2 Assay for human Nuclear Receptor Related Protein 1 (NURR1) (AID 2282985). To be noted: HepG2 Attagene TRANS reporter, mRNA readout. An outline of the steps: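 Endpoint: reporter mRNA increase relative to DMSO. HepG2 cells transfected with reporter units, treated 24 h; RNA processed by RT-PCR, labelling, HpaI digestion and capillary electrophoresis.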
Sequence of Nuclear receptor subfamily 4 group A member 2 (Homo sapiens) (P43354 whole entry, looked up): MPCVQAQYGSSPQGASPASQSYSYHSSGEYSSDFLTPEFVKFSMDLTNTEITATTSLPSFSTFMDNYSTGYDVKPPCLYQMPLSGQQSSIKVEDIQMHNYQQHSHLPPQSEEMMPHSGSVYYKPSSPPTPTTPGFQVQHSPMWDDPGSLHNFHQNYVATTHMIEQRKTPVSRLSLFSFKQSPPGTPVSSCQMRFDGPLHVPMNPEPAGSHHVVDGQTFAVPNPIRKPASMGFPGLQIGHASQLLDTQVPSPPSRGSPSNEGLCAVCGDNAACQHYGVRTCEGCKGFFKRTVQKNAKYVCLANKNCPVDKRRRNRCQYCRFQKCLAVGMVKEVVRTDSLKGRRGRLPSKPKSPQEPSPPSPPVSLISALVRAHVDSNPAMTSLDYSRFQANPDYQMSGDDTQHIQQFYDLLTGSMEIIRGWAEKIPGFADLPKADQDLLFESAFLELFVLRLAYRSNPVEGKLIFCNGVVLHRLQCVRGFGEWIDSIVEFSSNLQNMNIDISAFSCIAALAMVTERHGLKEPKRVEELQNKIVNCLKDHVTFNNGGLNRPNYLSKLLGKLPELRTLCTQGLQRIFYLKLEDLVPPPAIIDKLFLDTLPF

In test [13] the target is Nuclear respiratory factor 1 (Homo sapiens) (UniProt Q16656). Put plainly: ATG_NRF1_CIS: Attagene CIS-FACTORIAL HepG2 Assay for human Nuclear Respiratory Factor 1 (NRF1) Orphan Gene (AID 2282987; active means hit-call score of the fitted dose curve at least 0.9, where 1 is the maximum; inactive means score below 0.9). To be noted: HepG2 NRF1 cis-element reporter, Attagene multiplex; actives raise or lower the signal. In a few lines: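 Cells (HepG2, transient MRTU transfection) are exposed to compound for 24 h, then RNA isolated and reporter mRNA amplified and fluorescently labelled. Fragments are separated by capillary electrophoresis; signal change is fitted bidirectionally relative to DMSO.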
Sequence of Nuclear respiratory factor 1 (Homo sapiens) (Q16656 whole entry, looked up, the tested form may be a part): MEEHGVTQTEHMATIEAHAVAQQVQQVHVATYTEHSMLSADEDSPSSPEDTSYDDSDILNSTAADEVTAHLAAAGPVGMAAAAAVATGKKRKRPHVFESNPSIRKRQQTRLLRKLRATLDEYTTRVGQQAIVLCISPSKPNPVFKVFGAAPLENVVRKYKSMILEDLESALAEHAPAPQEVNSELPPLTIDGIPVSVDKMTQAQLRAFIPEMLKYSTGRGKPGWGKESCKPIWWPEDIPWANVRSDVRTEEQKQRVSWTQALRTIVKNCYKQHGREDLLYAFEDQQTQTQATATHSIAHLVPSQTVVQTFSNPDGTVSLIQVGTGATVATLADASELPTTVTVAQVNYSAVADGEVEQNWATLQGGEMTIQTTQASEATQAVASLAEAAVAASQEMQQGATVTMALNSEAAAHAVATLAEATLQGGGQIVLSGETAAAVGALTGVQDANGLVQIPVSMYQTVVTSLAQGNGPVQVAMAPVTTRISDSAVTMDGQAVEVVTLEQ

Test [14] can be described thus: ATG_GAL4_TRANS: Attagene TRANS-FACTORIAL HepG2 Assay for GAL4 (Internal Marker) (AID 2282976). To be noted: HepG2 Attagene TRANS GAL4 internal marker reporter. An outline of the steps:
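Background-control readout: GAL4-UAS reporter transcript in transiently transfected HepG2 cells after 24 h compound exposure. Measured by RT-PCR, 6-FAM primer extension, HpaI digest and capillary electrophoresis; gain-of-signal fit versus DMSO.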

For test [15], the target named is Estrogen-related receptor gamma (Homo sapiens) (UniProt P62508). Put plainly: ATG_ERRg_TRANS: Attagene TRANS-FACTORIAL HepG2 Assay for human Estrogen-Related Receptor gamma (ERRg) (AID 2282977).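 Further: hits increase reporter signal over DMSO so potencies reflect activators.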 To be noted: HepG2 Attagene TRANS reporter, ERRg transactivation. An outline of the steps: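 Exogenous NR-Gal4 chimera activity measured as reporter transcript induction after 24 h in transiently transfected HepG2 cells. RNA reverse-transcribed, PCR-amplified, 6-FAM-labelled and resolved by capillary electrophoresis; increase over DMSO baseline.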

Test [16] can be described thus: ATG_M_06_TRANS: Attagene TRANS-FACTORIAL HepG2 Assay for M06 Transcription Factor (Internal Marker) (AID 2282983). To be noted: HepG2 Attagene TRANS M06 internal marker reporter. In a few lines:
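mRNA levels of a reporter transcript, quantified as FAM fluorescence on capillary electrophoresis, served as readout. HepG2 cells expressing exogenous GAL4-chimera reporter constructs were exposed for 24 h. Gain of signal over DMSO was evaluated.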

In test [17] the target is Transcriptional activator Myb (Homo sapiens) (UniProt P10242). Put plainly: ATG_Myb_CIS: Attagene CIS-FACTORIAL HepG2 Assay for human Myeloblastosis (Myb) Proto-Oncogene Transcription Factor (AID 2282986; active means hit-call score of the fitted dose curve at least 0.9, where 1 is the maximum; inactive means score below 0.9). To be noted: HepG2 Attagene CIS-FACTORIAL Myb reporter transcription; actives raise or lower the signal. An outline of the steps: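 Transiently transfected HepG2 cells, treated 24 h. Reporter mRNA quantified by RT-PCR/capillary electrophoresis; bidirectional fit relative to DMSO.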
Sequence of Transcriptional activator Myb (Homo sapiens) (P10242 whole entry, looked up): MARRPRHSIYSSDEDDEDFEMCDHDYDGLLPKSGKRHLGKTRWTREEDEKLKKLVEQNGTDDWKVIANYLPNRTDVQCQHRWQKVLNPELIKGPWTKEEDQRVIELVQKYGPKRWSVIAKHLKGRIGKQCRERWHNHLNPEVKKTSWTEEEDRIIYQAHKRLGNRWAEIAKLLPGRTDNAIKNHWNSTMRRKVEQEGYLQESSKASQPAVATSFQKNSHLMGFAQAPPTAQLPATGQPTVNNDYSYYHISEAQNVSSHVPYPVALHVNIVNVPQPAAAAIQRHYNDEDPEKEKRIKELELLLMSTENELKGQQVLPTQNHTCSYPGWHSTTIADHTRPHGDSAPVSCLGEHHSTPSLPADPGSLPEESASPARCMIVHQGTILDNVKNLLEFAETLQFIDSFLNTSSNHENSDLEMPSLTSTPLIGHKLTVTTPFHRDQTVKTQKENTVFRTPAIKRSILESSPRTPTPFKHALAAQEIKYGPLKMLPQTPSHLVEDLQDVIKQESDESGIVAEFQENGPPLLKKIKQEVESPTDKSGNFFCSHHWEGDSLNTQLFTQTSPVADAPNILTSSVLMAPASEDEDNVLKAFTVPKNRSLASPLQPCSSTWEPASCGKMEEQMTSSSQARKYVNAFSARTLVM

Test [18] deals with Hepatocyte nuclear factor 4-alpha (Homo sapiens) (UniProt P41235). Description: ATG_HNF4a_TRANS: Attagene TRANS-FACTORIAL HepG2 Assay for human Hepatocyte Nuclear Factor 4 alpha (HNF4a) (AID 2282982). To be noted: HepG2 HNF4a transactivation reporter, mRNA readout. An outline of the steps: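 Endpoint reflects transcriptional activation of a GAL4-UAS reporter by an HNF4a-GAL4 chimera in transfected HepG2 cells, 24 h post-dosing. Fluorescence from RT-PCR products separated by capillary electrophoresis; DMSO baseline.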

Test [19] concerns the target Glucocorticoid receptor (Homo sapiens) (UniProt P04150). Put plainly: ATG_GR_TRANS: Attagene TRANS-FACTORIAL HepG2 Assay for human Glucocorticoid Receptor (GR) (AID 2282978).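 Further: activators score as hits since higher reporter transcript over DMSO is fitted.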 To be noted: HepG2 Attagene TRANS GR reporter, mRNA transcription. An outline of the steps:
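Reporter transcript levels, detected by fluorescence after RT-PCR and capillary electrophoresis, served as the endpoint. HepG2 cells bearing transfected GAL4-UAS reporters responsive to NR-GAL4 chimeras were incubated with compound 24 h; DMSO defined baseline.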

Sequence of Estrogen receptor (Homo sapiens) (P03372 whole entry, looked up, the tested form may be a part): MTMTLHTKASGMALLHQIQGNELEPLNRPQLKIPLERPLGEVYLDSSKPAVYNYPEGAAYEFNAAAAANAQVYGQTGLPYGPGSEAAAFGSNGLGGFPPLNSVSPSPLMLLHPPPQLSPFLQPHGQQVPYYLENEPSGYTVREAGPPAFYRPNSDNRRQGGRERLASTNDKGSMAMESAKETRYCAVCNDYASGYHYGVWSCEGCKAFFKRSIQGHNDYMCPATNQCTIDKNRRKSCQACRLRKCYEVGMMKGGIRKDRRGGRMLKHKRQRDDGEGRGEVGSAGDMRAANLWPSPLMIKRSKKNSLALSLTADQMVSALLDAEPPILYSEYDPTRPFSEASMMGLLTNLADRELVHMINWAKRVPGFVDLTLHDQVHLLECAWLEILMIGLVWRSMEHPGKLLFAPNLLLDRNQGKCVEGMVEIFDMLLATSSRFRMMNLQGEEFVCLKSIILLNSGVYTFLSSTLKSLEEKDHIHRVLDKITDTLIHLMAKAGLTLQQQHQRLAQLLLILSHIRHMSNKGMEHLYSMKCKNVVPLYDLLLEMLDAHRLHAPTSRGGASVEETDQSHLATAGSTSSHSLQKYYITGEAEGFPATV
Sequence of X-box-binding protein 1 (Homo sapiens) (P17861 whole entry, looked up): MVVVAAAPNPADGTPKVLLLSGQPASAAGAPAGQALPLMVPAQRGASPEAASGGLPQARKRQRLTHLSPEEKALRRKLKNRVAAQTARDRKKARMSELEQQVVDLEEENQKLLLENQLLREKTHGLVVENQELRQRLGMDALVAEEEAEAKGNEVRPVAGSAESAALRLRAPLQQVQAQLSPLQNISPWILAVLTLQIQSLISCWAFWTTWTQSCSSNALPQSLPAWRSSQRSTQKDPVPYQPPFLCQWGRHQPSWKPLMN
Sequence of Glucocorticoid receptor (Homo sapiens) (P04150 whole entry, looked up, the tested form may be a part): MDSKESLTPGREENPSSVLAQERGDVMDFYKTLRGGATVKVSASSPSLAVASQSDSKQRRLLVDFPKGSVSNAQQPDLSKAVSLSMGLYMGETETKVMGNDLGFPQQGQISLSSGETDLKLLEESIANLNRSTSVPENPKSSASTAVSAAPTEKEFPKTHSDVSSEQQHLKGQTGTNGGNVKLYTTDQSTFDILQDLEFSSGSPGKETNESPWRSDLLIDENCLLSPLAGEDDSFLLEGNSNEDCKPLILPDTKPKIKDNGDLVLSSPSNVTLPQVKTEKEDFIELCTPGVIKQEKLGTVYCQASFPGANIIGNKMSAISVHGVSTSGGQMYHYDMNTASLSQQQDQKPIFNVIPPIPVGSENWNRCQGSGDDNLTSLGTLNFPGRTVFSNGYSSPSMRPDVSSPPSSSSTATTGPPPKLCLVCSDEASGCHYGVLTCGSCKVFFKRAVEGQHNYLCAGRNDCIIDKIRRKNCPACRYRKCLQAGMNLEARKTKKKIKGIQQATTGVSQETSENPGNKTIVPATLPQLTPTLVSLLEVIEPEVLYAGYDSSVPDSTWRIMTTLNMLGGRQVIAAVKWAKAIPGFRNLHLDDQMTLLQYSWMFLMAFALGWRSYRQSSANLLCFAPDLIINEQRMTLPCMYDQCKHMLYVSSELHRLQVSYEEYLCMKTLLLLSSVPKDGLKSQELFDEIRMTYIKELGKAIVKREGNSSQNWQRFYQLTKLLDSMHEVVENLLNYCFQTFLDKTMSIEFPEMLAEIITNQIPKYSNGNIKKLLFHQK
Sequence of Oxysterols receptor LXR-beta (Homo sapiens) (P55055 whole entry, looked up, the tested form may be a part): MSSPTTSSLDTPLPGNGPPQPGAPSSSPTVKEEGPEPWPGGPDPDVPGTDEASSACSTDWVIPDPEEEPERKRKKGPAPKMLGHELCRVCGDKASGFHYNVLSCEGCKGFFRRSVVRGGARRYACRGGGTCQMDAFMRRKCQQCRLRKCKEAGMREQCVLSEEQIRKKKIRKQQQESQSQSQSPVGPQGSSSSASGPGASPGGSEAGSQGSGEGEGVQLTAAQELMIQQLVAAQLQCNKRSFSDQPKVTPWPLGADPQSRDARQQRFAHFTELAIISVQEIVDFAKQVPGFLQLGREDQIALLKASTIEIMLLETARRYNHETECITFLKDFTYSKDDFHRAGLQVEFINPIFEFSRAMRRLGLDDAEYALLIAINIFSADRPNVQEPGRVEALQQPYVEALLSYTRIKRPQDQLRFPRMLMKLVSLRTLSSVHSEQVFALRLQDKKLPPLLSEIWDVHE
Sequence of Bile acid receptor (Homo sapiens) (Q96RI1 whole entry, looked up, the tested form may be a part): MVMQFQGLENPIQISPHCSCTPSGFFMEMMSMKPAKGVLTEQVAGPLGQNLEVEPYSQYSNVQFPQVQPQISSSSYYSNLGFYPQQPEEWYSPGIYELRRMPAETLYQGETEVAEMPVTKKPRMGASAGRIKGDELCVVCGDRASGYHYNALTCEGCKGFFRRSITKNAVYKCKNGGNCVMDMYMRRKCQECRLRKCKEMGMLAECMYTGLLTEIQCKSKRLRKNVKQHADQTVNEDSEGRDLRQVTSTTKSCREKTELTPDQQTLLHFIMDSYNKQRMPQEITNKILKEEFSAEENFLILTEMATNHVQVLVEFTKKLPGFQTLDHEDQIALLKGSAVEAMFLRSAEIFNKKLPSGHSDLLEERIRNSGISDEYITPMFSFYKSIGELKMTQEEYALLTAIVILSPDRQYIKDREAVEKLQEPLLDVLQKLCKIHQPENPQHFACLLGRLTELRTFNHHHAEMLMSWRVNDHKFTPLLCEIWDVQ
Sequence of Oxysterols receptor LXR-alpha (Homo sapiens) (Q13133 whole entry, looked up, the tested form may be a part): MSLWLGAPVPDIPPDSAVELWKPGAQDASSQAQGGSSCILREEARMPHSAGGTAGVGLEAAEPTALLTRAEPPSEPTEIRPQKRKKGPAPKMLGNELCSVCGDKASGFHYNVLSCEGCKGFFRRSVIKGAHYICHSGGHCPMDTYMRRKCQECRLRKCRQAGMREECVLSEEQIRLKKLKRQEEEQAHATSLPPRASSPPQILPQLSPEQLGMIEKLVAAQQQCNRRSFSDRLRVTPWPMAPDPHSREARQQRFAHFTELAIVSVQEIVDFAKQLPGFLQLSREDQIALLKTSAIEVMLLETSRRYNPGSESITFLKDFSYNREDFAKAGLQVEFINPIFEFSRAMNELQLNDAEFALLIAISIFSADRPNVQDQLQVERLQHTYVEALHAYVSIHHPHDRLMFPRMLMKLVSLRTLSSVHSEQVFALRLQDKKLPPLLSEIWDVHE

For `CCC(Cc1ccccc1)(C(=O)c1ccc(N2CCOCC2)cc1)N(C)C` (stereo unspecified), the AC50 in test [1] is 23.5 µM (active); in test [3], 6.85 µM (active); in test [4], 1.03 µM (active); in test [9], 23.3 µM (active); in test [10], 27.5 µM (active); in [12], 41 µM (active). Besides, the AC50 in test [13] is 30.3 µM (active). For the same compound, the result in test [2], in test [5], in test [6], in [7], in [8] and in [11] was inactive.

Turning to `Nc1ccc(Oc2ccc(N)c(N)c2)cc1`, the compound was classed as inactive in [1], in test [2], in [3], in test [4], in [6] and in [14]. Further, the call in [15], in [8], in [9], in [16], in test [11] and in test [12] was inactive. Moreover, the result in test [17] was inactive.

For `CC1=Nc2ccc3ccccc3c2C1(C)C`, the compound was classed as inactive in [1], in test [2], in test [5], in test [6], in test [7] and in test [14]. For the same compound, the result in [15], in test [8], in [9], in test [10], in test [18] and in [11] was inactive. In addition, the result in [17] was inactive. In addition, the AC50 was 2.97 µM (active) in [3] and 17.1 µM (active) in [4].

In the case of `O=[N+]([O-])C1(Br)COCOC1`, the result in test [1], in test [2], in test [3], in [4], in test [5] and in test [7] was inactive. The outcome in [8], in test [9], in test [10], in test [16], in test [11] and in test [12] was inactive. The outcome in [17] and in test [13] was inactive. The AC50 in test [6] was 53.1 µM (active).

For the compound `O=C(/C=C/C=C/c1ccc2c(c1)OCO2)N1CCCCC1`, the results for the AC50 in test [1] and in test [3] were 100 µM (active) and 2.53 µM (active), respectively. The compound was called inactive in test [2], in [4], in [5], in test [6], in test [7] and in [8]. Also, the outcome in test [16], in test [11], in test [12], in test [17] and in test [13] was inactive.

For `c1ccc(-c2ccccn2)nc1`, the result in test [1], in [2], in test [3], in test [4], in [6] and in test [15] was inactive. Besides, the compound was called inactive in test [9], in [10], in test [18], in test [16], in [12] and in test [17]. Moreover, the call in test [13] was inactive.

In the case of `CN(C)CCCN(C)C`, the compound was classed as inactive in test [1], in [2], in test [3], in test [4], in test [6] and in test [7]. The compound was called inactive in test [14], in [19], in [9], in test [10], in [16] and in [17]. Moreover, the call in [13] was inactive.

Consider `C=CC=CC=CCCCCC`, for which the compound was called inactive in [1], in test [2], in [3], in test [4], in [5] and in test [19]. The call in [9], in test [18], in [16], in [11], in test [12] and in test [17] was inactive. In test [13], the call was inactive.

On to `COc1ccc2nc(N)sc2c1`, for which the compound was classed as inactive in [1], in test [2], in test [3], in test [4], in test [6] and in test [19]. Also, the compound was called inactive in test [9], in [18], in [16], in test [11], in test [12] and in test [17]. The compound was classed as inactive in test [13].
